In PubChem BioAssay AID1220 (Sanford-Burnham Center for Chemical Genomics, 2008) one finds inhibition data, which are given here for 27 compounds.

As a reminder, the inhibition is the relative decrease from the control value, in per cent.

In all, about 190,000 compounds went through this assay and about 1,300 (0.68%) were called active. Rule as the data show it: active = inhibition above about 50%; inactive = the rest. The full list was thinned out, with actives kept by preference.

The target in the test is Mannose-6-phosphate isomerase (Homo sapiens) (UniProt P34949). The test is described as follows: human PMI inhibitors, high substrate, primary screen, biochemical, fluorescence intensity, high mannose 6-phosphate (AID 1220). The note with it: recombinant PMI enzyme, coupled fluorescence intensity; at 20 µM; stronger effect = higher value.
Sequence of Mannose-6-phosphate isomerase (Homo sapiens) (P34949 whole entry, looked up): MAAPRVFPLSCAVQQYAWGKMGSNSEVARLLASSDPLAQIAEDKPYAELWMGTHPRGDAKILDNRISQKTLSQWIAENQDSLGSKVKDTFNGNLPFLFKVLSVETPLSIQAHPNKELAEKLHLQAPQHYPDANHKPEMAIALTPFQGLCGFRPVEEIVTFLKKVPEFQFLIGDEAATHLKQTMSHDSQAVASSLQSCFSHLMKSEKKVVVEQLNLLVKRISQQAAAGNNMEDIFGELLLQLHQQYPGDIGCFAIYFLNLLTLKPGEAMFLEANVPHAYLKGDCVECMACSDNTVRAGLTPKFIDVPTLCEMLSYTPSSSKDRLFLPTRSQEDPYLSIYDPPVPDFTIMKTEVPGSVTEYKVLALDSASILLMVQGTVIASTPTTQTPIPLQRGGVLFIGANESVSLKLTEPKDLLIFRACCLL
For `N#C/C(=C\c1cc(Cl)ccc1O)C(=O)NC1CCCCC1`, the inhibition was 10.6% (inactive).

As to `Cc1ccccc1N1CC(=O)N(c2ccccc2C)CC1=O`, the inhibition was -4.3% (inactive).

On to `O=C1NC(=S)S/C1=C\c1ccc(SCc2ccccc2)o1`, for which the inhibition was 66.9% (active).

For the compound `O=C(CS(=O)(=O)c1ccccc1)Nc1nc(-c2ccc(F)cc2)cs1`, the inhibition was 8.2% (inactive).

Turning to `CCOC(=O)c1cc2cc(OC)ccc2[nH]1`, the inhibition was -9.7% (inactive).

Turning to `Nc1cc(N)c(OCC(F)(F)F)cc1OCC(F)(F)F`, the inhibition is 55.8% (active).

For `COc1cc(N2CCCC2)c(OC)cc1/C=C(/C#N)c1cccc(F)c1`, the inhibition is 11.2% (inactive).

Regarding `Oc1ccc(NCc2cccc(OCc3ccc(F)cc3)c2)cc1`, the inhibition was 51.3% (active).

Regarding `Cc1cc(N/N=C/c2ccc(O)cc2O)nc(-c2ccccc2O)n1`, the inhibition is 52.9% (active).

As to `CCCCn1c(NS(=O)(=O)c2ccc(C)cc2)c(S(=O)(=O)c2ccccc2)c2nc3ccccc3nc21`, the inhibition is 54.9% (active).

Regarding `O=C(CNc1cccc2ccccc12)N/N=C/c1ccc([N+](=O)[O-])o1`, the inhibition is 60.4% (active).

With `Oc1ccc(CN2CCc3ccccc3C2)c2cccnc12`, the inhibition is 47.9% (inactive).

Regarding `N#Cc1ccc(C(=O)Nc2cc(S(=O)(=O)N3CCCC3)ccc2OCC(F)(F)F)cc1`, the inhibition is -0.6% (inactive).

Turning to `CC1=C/C(=N\OC(=O)/C=C/c2ccccc2)C(C)=CC1=O`, the inhibition was 8.4% (inactive).

`CCn1cc(C(=O)O)c(=O)c2cnc(N3CCNCC3)nc21`: the inhibition is 14.5% (inactive).

As to `COc1cccc(/C=N/N2CCOCC2)c1O`, the inhibition was 3.6% (inactive).

As to `COc1cc(C(F)(F)F)nc(-c2ccccn2)n1`, the inhibition is 4.9% (inactive).

Consider `CCN(CC)C(=S)NC(=O)c1ccc(Cl)cc1Cl`, for which the inhibition was 0.2% (inactive).

Take `CCOC(=O)CN1C(=O)S/C(=C/c2ccc(N3CCCCC3)o2)C1=O`: the inhibition was 24.1% (inactive).

For the compound `Cc1ccc(S(=O)(=O)/N=C2/C=C(C3C(=O)CC(C)(C)CC3=O)C(=O)c3ccccc32)cc1`, the inhibition was -3.6% (inactive).

In the case of `CCN(CC)c1ccc(/C=N/NS(=O)(=O)c2cccc([N+](=O)[O-])c2)cc1`, the inhibition was -83.2% (inactive).

As for `CCOC(=O)C(C)Oc1cccc2c(=O)n(CC(=O)Nc3ccc(OCC)cc3)ccc12` (configuration not stated), the inhibition was 7.6% (inactive).

In the case of `COc1ccccc1/C=C/C1=NC(=C\C=C/c2ccccc2)/C(=O)O1`, the inhibition was 0.5% (inactive).

For `COC(=O)CSc1nc(C)cc(N2CCOCC2)n1`, the inhibition was -3.4% (inactive).

As to `Cc1ccc(S(=O)(=O)N(C)C)cc1NC(=O)COC(=O)c1n[nH]c(=O)c2ccccc12`, the inhibition was -8% (inactive).

`COc1cc(-c2nc3ccccn3c2/N=C/c2ccccc2)ccc1O`: the inhibition was 14.6% (inactive).

`O=C(CN1CCN(c2ccccc2O)CC1)NC(c1ccccc1)c1ccccc1`: the inhibition is 15.4% (inactive).
